# Shiga toxin inh: blocks Shiga toxin action in Vero cells. AID 2315. hit rate 9.2% among 290,000. Vero cells, Shiga toxin protein synthesis inhibition reporter. inhibition, % at 38.7 µM; in the data active = inhibition mostly above about 28%, no sharp cut-off; inactive = mostly below about 43%; note: 0% is about no effect
# Cycloheximide cs: affects cycloheximide protein synthesis inhibition readout, counter-screen. max response, %. hit rate 12% among 300,000. cell reporter, cycloheximide protein synthesis inhibition counterscreen; in the data active = max response mostly above about 13%, no sharp cut-off; inactive = mostly below about 14%; note: read at 38.3 µM for the half of the compounds with a filed dose; 0% is about no effect
# Giardia FBPA inh: blocks Giardia fructose-bisphosphate aldolase activity; hit rate 0.71% among 290,000; AID 2451; Potency, µM (titrated, usually from 59.6 µM), for inactives: at the highest dose activity, negative = inhibition, actives largely listed as inhibitors; purified Giardia FBPA; note: potency is the fitted concentration of half-maximal effect; % is set by controls: 0 for no effect and ±100 for the full control effect; nearly all actives have a fitted effect of over 55% in size
# Target sequence (A8B2U2 whole entry, looked up): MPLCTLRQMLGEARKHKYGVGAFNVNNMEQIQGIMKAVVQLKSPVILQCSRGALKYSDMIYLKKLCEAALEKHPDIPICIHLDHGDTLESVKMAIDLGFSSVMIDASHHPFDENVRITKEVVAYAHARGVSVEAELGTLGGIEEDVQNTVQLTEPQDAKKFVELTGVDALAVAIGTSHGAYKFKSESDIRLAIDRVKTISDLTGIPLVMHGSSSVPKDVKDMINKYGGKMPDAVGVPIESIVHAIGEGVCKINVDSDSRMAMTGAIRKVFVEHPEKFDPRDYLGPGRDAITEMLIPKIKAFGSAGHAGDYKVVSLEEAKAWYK
#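 40 nM FBPA preincubated 10 min at RT with compound (up to 57.5 uM final), then substrate plus GAPDH/TPI/NAD/arsenate coupling and diaphorase/resazurin added. Fluorescence read after 20 min at RT, 525/598 nm.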
# NS1 inh: blocks influenza NS1 protein function. Potency, µM (top dose mostly 46.1 µM), for inactives: top-dose activity, positive = more growth. hit rate 0.4% among 270,000. AID 2326; calls by dose curve; note: potency is the fitted concentration of half-maximal effect; actives are rising curves; nearly all actives have a fitted effect of over 50% in size
#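 In this qHTS, NS1 from influenza A is expressed in budding yeast, where it slows growth. Cells are switched from glucose to 2% galactose medium (pH 6.0, -URA), treated with compound, and growth recovery is read at OD600.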
# LmPK inhibitor: inhibitors of Leishmania mexicana pyruvate kinase; Q27686; Potency, µM (series often up to 57.5 µM), without a hit: top-dose activity change, negative = inhibition, most hits filed as inhibitors; hit rate 0.37% among 290,000; purified LmPK, Kinase-Glo ATP luminescence, 1 h; note: potency is the fitted concentration of half-maximal effect; % is set by controls: 0 for no effect and ±100 for the full control effect
#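 In 50 mM imidazole pH 7.2 with 7 mM MgCl2, LmPK (0.1 nM) turned over PEP (0.5 mM) and ADP (0.1 mM) for 1 h at room temperature. Luciferase read-out of ATP.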
# Numbers without * were called inactive; ? = inconclusive; / = no result given; [ ] = remark or other dose. Sampled rows, rich in hits. Any-hit rate of the full collection: about 14%. Unless noted, calls come from the whole dose curve; as a rule, active = well fitted curve in the direction sought with a large enough effect; inconclusive = small, poorly fitted or top-dose-only effect, or another doubt; inactive = no such curve, though single readings can be large; an effect the other way counts as inactive or inconclusive.
SMILES,Shiga toxin inh,Cycloheximide cs,Giardia FBPA inh,NS1 inh,LmPK inhibitor
CCOC(=O)c1c(NC(=O)Cc2cccs2)sc2c1CCCC2,-22.0,0.8,3.1%,-7.3%,-2.2%
CC(C)n1cc(/C=N/Nc2ccc(C(=O)O)cc2)c2ccccc21,53.8*,58.4*,0.8%,-13.2%,0.6%
COc1cccc(C(=O)/C=C/Nc2ccc(S(=O)(=O)Nc3ccc(C(C)=O)cc3)cc2)c1,91.1*,50.9*,0.3%,4.8%,3.0%
COc1ccc(-c2csc(NC(=O)C3CC(=O)N(Cc4ccccc4)C3)n2)cc1OC (stereo unspecified),14.5,0.7,/,10.6%,-2.5%
O=C(/C=C/c1ccc(Br)o1)Nc1nccs1,94.5*,38.6*,0.0%,/,-10.5%
CCCCSc1ccc(NC(=O)c2cccnc2)cc1,34.7,13.5*,0.3%,-68.9%,-0.8%
COc1cccc([C@@H]2Oc3ccc(OC)cc3C(=O)[C@H]2OC(=O)NCCc2ccc(OC)c(OC)c2)c1,/,/,3.1%,/,/
CC(C)OC(=O)CC(=O)CSc1nc2c(cc1C#N)CCCCC2,72.0*,52.3*,-1.7%,-12.9%,-1.9%
N#Cc1c(Cl)nc(-c2ccncc2)nc1-c1ccccc1,20.6,0.6,7.3%,1.5%,-4.5%
O=C(/C=C/c1c(Cl)nc2ccccn12)N1CCCCC1,49.4,38.5*,-0.2%,/,-5.2%
Cc1nn(-c2ccccc2)c(Cl)c1/C=N/NC(=O)C1COc2ccccc2O1 (stereo unspecified),-6.8,0.5,0.8%,1.6%,-1.7%
COC(=O)c1sccc1NC(=O)Cc1ccc(Br)cc1,31.8*,26.5*,9.6%,/,-8.3%
CCCCc1ccc(NC(=O)CSc2nnc(CNC(=O)c3ccco3)o2)cc1,-3.5,2.1,8.4%,12.3%,3.2%
CNC(=S)Nc1ccc(C)c(NC(=S)NC)c1,-12.1,-1.1,?,/,5.3%
O=C(Nc1nc2c(Cl)ccc(Cl)c2s1)c1ccco1,-12.2,-3.8,8.2%,-9.3%,5.9%
Cc1nn(C(C)C(=O)NCCCN2CCCCCC2)c(=O)c2cc3sccc3n12 (stereo unspecified),-5.4,-8.6,/,15.7%,-5.8%
c1ccc(Oc2cccc(CN3CCOCC3)c2)cc1,-14.2,27.9*,-10.4%,-2.4%,-3.4%
COc1ccc(C(=O)/C=C/Nc2ccc([N+](=O)[O-])cc2)cc1,113.6*,85.0*,1.7%,7.4%,3.0%
O=C(Cn1c(=O)n(Cc2ccc(C(=O)NCc3ccc4c(c3)OCO4)cc2)c(=O)c2ccccc21)Nc1ccc(F)cc1F,-3.6,1.6,/,/,/
COc1ccc(/C=N/n2c(N)nc(-c3ccccc3)c2-c2ccccc2)cc1,86.3*,30.6*,5.1%,-8.8%,0.6%
c1ccc(Nc2nc(CSc3ncn[nH]3)cs2)cc1,68.1*,43.5*,-16.2%,/,-0.8%
CS(=O)(=O)N1CCN(c2ccc(NC(=S)NC(=O)c3cccs3)cc2)CC1,17.0,16.1*,15.3%,3.5%,8.1%
COc1ccccc1Nc1nc(C2(C)CCC(=O)O2)cs1 (stereo unspecified),62.1*,52.4*,-0.4%,-5.7%,2.6%
O=S(=O)(c1ccc2nc(COc3ccc(Cl)cc3Cl)[nH]c2c1)N1CCOCC1,22.1,14.5*,-5.1%,-8.8%,5.7%
COc1ccc(CNC(=O)[C@H](Cc2c[nH]c3ccccc23)NC(=O)[C@@H]2Cc3ccccc3CN2)cc1,-2.9,-4.3,?,4.3%,1.5%
SMILES,Shiga toxin inh,Cycloheximide cs,Giardia FBPA inh,NS1 inh,LmPK inhibitor
NC(=O)c1nsc(C(=O)N(c2cccc(F)c2)C(C(=O)NCC2CCCO2)c2ccc3ncccc3c2)c1N (stereo unspecified),29.5,-2.7,-2.8%,-3.5%,7.9%
CCN1C(=O)C(O)(CC(=O)c2ccc3c(c2)OCCO3)c2ccccc21 (stereo unspecified),14.5,5.5,-1.0%,-3.8%,0.9%
O=c1c2c3c(sc2nc(NCCOCCO)n1Cc1ccco1)CCCCC3,3.1,-1.3,-12.3%,10.2%,0.6%
CCOC(=O)c1c(C)oc2ccc(O)c(CN3CCCCC3)c12,-0.9,-1.6,-5.8%,-9.3%,4.5%
Clc1ccc(-c2nn3c(C4COc5ccccc5O4)nnc3s2)cc1 (stereo unspecified),-3.5,20.0*,6.3%,-86.6%,1.7%
Cc1cc2c(C)nc(-c3ccccc3)nc2o1,106.7*,39.1*,0.0%,-2.3%,-4.5%
CCCCCCCC1=Cc2ccc(F)cc2C(C(C(C)=O)C(=O)OC)N1C(=O)OC (stereo unspecified),/,/,1.3%,/,0.6%[11.5 µM]
COC(=O)C(CCSC)NS(=O)(=O)c1ccccc1Br (stereo unspecified),-3.0,-6.9,8.2%,/,/
O=C(O)c1ccccc1C(=O)Nc1nc(-c2ccc3ccccc3c2)cs1,65.9*,36.4*,/,?,-4.6%
N#CC1(c2ccc(NC(=O)c3ccccc3F)cc2)CCCC1,62.3*,44.8*,-15.4%,-12.7%,-28.7%

# From PubChem BioAssay
